Screens as filed in PubChem.
ST2 IL33 inh = inhibitors of human ST2 (IL1RL1) binding to IL-33, primary screen, biochemical, AlphaLISA | hit rate 2.3% among 78,000 | AID 1259354, 2018 | Interleukin-1 receptor-like 1 (Homo sapiens), Q01638 | inhibition, % for hits at 17 µM | AlphaLISA ST2-Fc/biotin-IL-33 interaction, 1 h; in the data active means inhibition above about 30%
Target sequence (Q01638 whole entry, looked up): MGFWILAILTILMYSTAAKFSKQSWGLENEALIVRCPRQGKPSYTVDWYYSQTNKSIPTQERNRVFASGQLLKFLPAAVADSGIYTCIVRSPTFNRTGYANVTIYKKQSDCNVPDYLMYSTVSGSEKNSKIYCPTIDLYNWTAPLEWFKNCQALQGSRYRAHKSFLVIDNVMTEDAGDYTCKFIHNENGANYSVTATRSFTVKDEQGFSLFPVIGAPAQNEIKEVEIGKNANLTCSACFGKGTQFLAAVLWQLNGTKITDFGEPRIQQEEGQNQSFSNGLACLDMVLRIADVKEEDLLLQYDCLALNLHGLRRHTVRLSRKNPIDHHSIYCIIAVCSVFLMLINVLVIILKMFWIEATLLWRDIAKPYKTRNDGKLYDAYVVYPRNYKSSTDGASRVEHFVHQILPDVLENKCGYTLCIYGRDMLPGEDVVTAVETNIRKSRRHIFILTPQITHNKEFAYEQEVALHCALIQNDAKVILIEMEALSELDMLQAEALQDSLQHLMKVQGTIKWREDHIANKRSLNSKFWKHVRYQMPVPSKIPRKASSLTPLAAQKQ
The depositor's hits bear a star; i = inactive; ! = not active in a repeat. Many of the other results were omitted from the sample, so hits are more common in it than they were.

SMILES	ST2 IL33 inh
Cc1cc2c3c(c1)C1C=CCC1C(C(=O)O)N3CC1CC=CC21 (stereo unspecified)	33.0%*
O=S1(=O)C=CC(N2CCCCC2)C1 (stereo unspecified)	i
COc1cc(-c2ncnn2-c2ccc(Cl)cc2)cc(OC)c1OC	i
Cc1cc(Cl)ccc1OCCCC(=O)NC1=NCCS1	i
CCc1cccc(NC(=O)c2cc3cc4ccc(OC)cc4nc3o2)c1	i
CC(C)CSc1nnc2c(n1)[nH]c1ccccc12	32.0%*
C=CCN(Cc1cccc(OC)c1)C(=O)c1cc(Cl)ccc1OC	i
Cc1cc(C)cc(NC(=O)CC(=O)N[C@H]2CCCC[C@@H]2O)c1	i
COc1cc2c(C(=O)N3CCCCCC3)cn(C)c(=O)c2cc1OC	i
Cc1cccc(-c2nnc(-c3nc(NCc4ccccc4C)c4ccccc4n3)o2)c1	i
Oc1oc(-c2ccc(Br)cc2)nc1C=Nc1cc(Cl)ccc1Cl	i
COc1ccc(-n2ncc3c(N4CCN(c5ccccc5F)CC4)ncnc32)cc1	i
O=C(CC[C@@H]1CNC(=O)[C@@H]2C[C@H](NC(=S)Nc3ccccc3)CN12)NC1CC1	i
O=C(Oc1ccc2ccc(=O)oc2c1)c1ccccc1Cl	i
CN1C[C@@H](N)C[C@H]1C(=O)NCCCN1CCOCC1	i
COc1cccc(N2CCC(N3CCCC(N4CCN(c5ccccc5C)CC4)C3)CC2)c1 (stereo unspecified)	i
O=[N+]([O-])c1ccc(CN2CCN(Cc3ccccc3)CC2)o1	i
O=C(Nc1c2c(nn1-c1cccc(Cl)c1)CS(=O)C2)c1cccc(F)c1 (stereo unspecified)	i
CCCCOCC(=O)N1CCC2(CC1)CNC(=O)C2	i
CC(C)(C)NC(=O)C1CCCN1S(=O)(=O)c1cccc2nsnc12 (stereo unspecified)	i
Cc1ccc(Cl)cc1NS(=O)(=O)c1cccc2c1C(=O)c1ccccc1C2=O	44.0%*
Cc1nc(SCc2ccc(Cl)cc2)nc2ccccc12	i
CCCS(=O)(=O)N1CCC(C(=O)NCCOC)CC1	i
CCc1ccc(S(=O)(=O)NCC(=O)O)cc1	i
Cc1c(O)cccc1C(=O)NCC1CCN(CCC(F)(F)F)CC1	i
SMILES	ST2 IL33 inh
O=[N+]([O-])c1ccc(CSc2nnc3c(n2)[nH]c2ccccc23)cc1	i
CCc1ccc(NC(=O)CN(c2ccc(I)cc2)S(C)(=O)=O)cc1	i
COc1ccc(NC(=O)/C=C/c2ccc3c(c2)OCO3)c([N+](=O)[O-])c1	i
O=C(CSc1ncccn1)Nc1nc(-c2ccccc2)cs1	i
O=[N+]([O-])c1cccc2ccc(N3CCCCC3)nc12	30.0%*
NC(=O)c1ccccc1NC(=O)CC1CCCCC1	i
COc1ccc(-c2noc(COc3cccc4c3OCCO4)n2)cc1	i
Cc1nc2c(sc3cc([N+](=O)[O-])cc(Sc4ccccc4)c32)c(=O)n1C	i
O=S(=O)(Nc1ccc(S(=O)(=O)Nc2ccc(Cl)cc2)cc1)c1ccccc1	i
Cc1ccc2[nH]cc(-c3ccc(-c4nn[nH]n4)cc3)c2c1	i
CC[C@H]1C[C@@H](NC(=O)c2ccccc2)C[C@@H](c2nc(C)n3ccccc23)O1	i
COc1ccccc1N1CCN([C@H]2[C@@H]3OC[C@@H](O3)[C@@H](NCc3ccc(-c4ccccc4)cc3)[C@@H]2O)CC1	i
CCC(C)NC(=O)CNC(=O)Cn1ccc2ccccc2c1=O (stereo unspecified)	i
O=[N+]([O-])c1ccc(C2Nc3c(cccc3[N+](=O)[O-])C3C=CCC32)cc1 (stereo unspecified)	45.0%*
CNS(=O)(=O)c1ccc(CN2CCC(CN)C2)cc1 (stereo unspecified)	i
Cc1c(C=O)c2ccccc2n1CC(=O)N1CCCc2ccccc21	i
Cc1cc2c3c(C)n(C)c(C)c3c(C)nn2c1	54.0%*
CC(=O)N1N=C2CC(C)(C)OCC2C1c1ccccc1 (stereo unspecified)	i
CC(=O)c1cccc(NC(=O)O[C@@H]2CO[C@H]3[C@@H]2OC[C@@H]3NC(=O)Nc2ccc(C(C)(C)C)cc2)c1	i
CN1C[C@@H](NC(=O)c2ccccn2)C[C@H]1c1nc(-c2ccccn2)no1	i
CCCCNC(=O)C1CCCN(S(C)(=O)=O)C1 (stereo unspecified)	i
Cc1cccc(NCN2C(=O)C(=O)c3ccccc32)c1	i
CCOC(=O)C1=NN(c2ccc(C)cc2)C2C(=O)N(c3ccc(C)cc3)C(=O)C12 (stereo unspecified)	i
Cc1ccc(C(=O)N[C@H]2CO[C@H]3[C@@H]2OC[C@@H]3n2nnnc2Oc2cccc(N(C)C)c2)cc1	81.0%*
Cc1cc(C)cc(C(=O)c2ccccc2C(=O)O)c1	i
SMILES	ST2 IL33 inh
CCN(CC)C(=O)C1CCCN1S(=O)(=O)c1cccc2nsnc12 (stereo unspecified)	i
CN(CCc1ccccn1)[C@H]1[C@@H]2OC[C@@H](O2)[C@@H](NCc2ccc(F)cc2)[C@@H]1O	32.0%*
COc1ccc2cc3cc(C(=O)NCCCN4CCCC4)oc3nc2c1	33.0%*!
Cc1cccnc1CC(C)Nc1ccc(-c2nccn2C)nn1 (stereo unspecified)	i
Cc1c(C)c(C=O)c(C)c(C)c1C=O	i
CCOc1ccc(C2C(C(=O)OCc3ccccc3)=C(C)Nc3nnnn32)cc1 (stereo unspecified)	i
O=C(CN1C(=O)/C(=C\c2ccc(Cl)cc2)Sc2ccccc21)NCc1ccccn1	42.0%*
O=C(Nc1cccc(NC(=O)c2ccccc2Cl)c1)c1cccc(I)c1	i
CC1CCCN(CCCNS(=O)(=O)c2cccc3cccnc23)C1 (stereo unspecified)	i
CC(C)NC(=O)C1CCN(c2ccc(-c3cccs3)nn2)CC1	i
CC(C)Cc1ccc(S(=O)(=O)Nc2ccccc2)cc1	i
CC(C)(C)c1ccc(OCC(O)CN2CCN(Cc3ccc4c(c3)OCO4)CC2)cc1 (stereo unspecified)	i
COc1ccc2[nH]c3c(c2c1)CCn1c-3nc2sc3c(c2c1=N)CCCC3	34.0%*
CCOc1ccc(S(=O)(=O)N2CCSC2c2ccc(OC)c([N+](=O)[O-])c2)cc1 (stereo unspecified)	i
COc1ccc(CC(=O)N2CCN=C2SCc2ccccc2C)cc1OC	i
Cc1cc2ncn(C(=O)c3ccc([N+](=O)[O-])c(C)c3)c2cc1C	i
COc1c(/C=C2/OC(=O)c3c2cc(C)[nH]c3=O)ccc(Cl)c1Cl	i
C=CCN1C(=O)NC(=O)/C(=C/c2ccc(OCc3ccccc3F)cc2)C1=O	i
Cc1ccc(N=Cc2nc(-c3ccccc3F)oc2O)c([N+](=O)[O-])c1	34.0%*
Cc1ccc(C2C(C#N)=C(N)Oc3n[nH]c(C(F)(F)F)c32)cc1 (stereo unspecified)	i
COc1ccc(-n2c(CN3CCN(S(=O)(=O)c4ccc5c(c4)CCCC5)CC3)nc3cccnc32)cc1	i
Clc1ccc(Cn2ncc3c(N4CCN(c5ccccn5)CC4)ncnc32)c(Cl)c1	i
CCC(C(=O)N1CCCCC1C)c1ccccc1 (stereo unspecified)	i
CCCCc1cc(=O)[nH]c(-c2ccc(CN3C[C@@H](C)O[C@@H](C)C3)cc2)n1	i
COc1ccc(-c2cc(N3CCN(S(=O)(=O)c4ccc(F)c(Cl)c4)CC3)ncn2)cc1	i
COc1ccc(-c2csc(=Nc3ccccc3)n2CCCN(C)C)cc1	44.0%*
O=C1CSC(c2ccccc2)N1c1ccc(Cl)cc1 (stereo unspecified)	i
O=C1C(N2CCOCC2)=CC(=NS(=O)(=O)c2ccc(Cl)cc2)c2ccccc21	71.0%*
O=C1CC(c2ccc(F)c(Br)c2)c2ccc3ccccc3c2N1 (stereo unspecified)	i
Cc1nn(-c2cccc(Cl)c2)c2c1C(c1cccc([N+](=O)[O-])c1)C(C#N)=C(N)O2 (stereo unspecified)	45.0%*
